# Laboratory results taken from PubChem BioAssay (NCI).
# About 83,000 compounds went through this panel and 20% of them were active in at least one assay; those are over-represented in the sample as a whole.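 Method: cells in 96-well plates; compound added at one concentration; 48 h incubation; percent growth measured; values under 10 scored active.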 Values without a mark were called inactive. Activity calls are given as the source filed them.
# Test system: NCI-H226 lung
# Assay: NCI-60 one-dose screen, 48 h (100 = growth as untreated, 0 = no growth, -100 = all killed)
# Settings: 10 µM unless noted
# Experimental: Growth inhibition of the NCI-H226 human Non-Small Cell Lung tumor cell line is measured as a screen for anti-cancer activity. Cells are grown in 96 well plates and exposed to the test compound for 48 hours. Compounds are tested at a single concentration, which is 10^-5 M for most compounds. The reported endpoint is percent growth (GI% or GIPRCNT), where numbers from 0 - 100% represent growth inhibition, and numbers from -100% - 0 represent cell death. For example, a value of 40 represents 60% growth inhibition. A value of 0 means no net growth occurred over the course of the experiment. A value of -40 indicates 40% of cells at the beginning of the experiment died by the end of the experiment. A value of -100 means all cells are dead at the end of the experiment.
# NCI-60 Human Tumor Cell Lines Screen was performed using the standard one-dose NCI protocol, which is described in more detail at https://dtp.cancer.gov/discovery_development/nci-60/default.htm.
# Compounds with GIPRCNT values below 10 were considered active. Activity score was based on GIPRCNT using the following formula: […]
# Score is 0 for GIPRCNT values of 100 or above, 50 for GIPRCNT values of 0, and 100 for GIPRCNT values of -100.
row,Structure (SMILES),growth
1,N#Cc1c(-c2ccccc2)cc(-c2ccccc2)n(CC(=O)O)c1=O,75.2%
2,COCCCNS(=O)(=O)c1ncnc2nc[nH]c12,134%
3,Clc1ccc2c(c1)C(Br)c1cc(Cl)cc(Cl)c1-2 (stereo not given),14.4%
4,CC(=O)Nc1cc2c3c(cccc3c1)-c1ccccc1-2,37.4%
5,NS(=O)(=O)c1ccc(-n2ncc3c(SCc4ccccc4)ncnc32)cc1,99.8%
6,O=C1Nc2ccc(Cl)cc2[C@@](C#CC2CC2)(C(F)(F)F)O1,81.4%
7,CC(=O)[C@H]1CC[C@H]2[C@@H]3C[C@H](C)C4=CC(=O)CC[C@]4(C)[C@H]3C(=O)C[C@]12C,104%
8,COc1cc(Cl)cc(-c2nn(-c3cccc(NC(=O)c4cc(C(F)(F)F)cc(C(F)(F)F)c4)c3)cc2-c2ccncc2)c1,76%
9,COc1ccc(C2=NN(C(N)=S)C(c3ccc4c(c3)OCO4)C2)cc1 (stereo not given),58.2%
10,O=c1[nH]c(N2CCC(Cc3ccccc3)CC2)nc2sc3c(c12)CCCC3,92.3%
11,CCCCc1ccc(C(N)=O)nc1,86.5%
12,C#C[C@]1(O)CCC2C3CCc4cc(O)ccc4C3CC[C@@]21C (stereo not given in full),81.3%
13,COc1ccc([N+](=O)[O-])c(S(=O)(=O)c2ccc(Cl)cc2)n1,91.2%
14,N#Cc1c(-c2ccccc2)cc(-c2ccccc2)n(CCCCCCC(=O)O)c1=O,93.1%
15,COc1ccc(-c2cc(-c3nnc(SCC(=O)Nc4ccc(C(C)=O)cc4)n3-c3ccccc3)c3ccccc3n2)cc1OC,105%
16,O=C(COc1ccc(/C=C2\Oc3ccc4ccccc4c3C2=O)cc1)c1ccc([N+](=O)[O-])cc1,105%
17,CC[n+]1c(/C=C/c2ccc(N3CCCC3)cc2)cccc1/C=C/c1ccc(N2CCCC2)cc1,-65.7% (active)
18,[N-]=[N+]=NCc1ncc(-c2ccc(C(F)(F)F)cc2)c(NC2CCCCCC2)n1,80.9% [50 µM]
19,CC(C)C[C@H](NC(=O)/C=C/Cn1ccc2ccccc2c1=O)B(O)O,-15.5% (active)
20,COc1ccc(C(=O)/C=C/c2cccc(Nc3ccnc4cc(Cl)ccc34)c2)cc1,54.3%

row,Structure (SMILES),growth
1,NS(=O)(=O)c1ccc(-n2ncc3c(N/N=C/c4ccccc4)ncnc32)cc1,107%
2,CC(=O)N1N=C(c2ccc(Cl)cc2)CC1c1c(C)nn(-c2ccccc2)c1N(C)Cc1ccccc1 (stereo not given),67%
3,CC(C)=CCNc1ncnc2c1ncn2C1OC(COP(=O)(O)O)C(O)C1O (stereo not given),45.7%
4,O=C(c1ccccc1)c1ccc(Oc2ccc([N+](=O)[O-])cc2[N+](=O)[O-])cc1,48.4%
5,O=C(COc1cccc(/C=C2\Oc3ccc4ccccc4c3C2=O)c1)c1ccc([N+](=O)[O-])cc1,85.8%
6,Cc1cc2c(cc1C)[n+](Cc1ccc3ccccc3n1)cn2Cc1ccc2ccccc2n1,9.61% (active)
7,COC(=O)[C@H](CCCCNC(=O)OCc1ccccc1)NC(=O)[C@@H](NC(=O)Nc1cc(C(F)(F)F)cc(C(F)(F)F)c1)C(C)C,39% [100 µM]
8,O=C(c1ccc(Cl)cc1)c1ccc(Cl)cc1,100%
9,C[C@H]1O[C@@H](O[C@H]2[C@@H](O)C[C@H](O[C@H]3[C@@H](O)C[C@H](O[C@H]4CC[C@]5(C)C6CC[C@]7(C)[C@@H](C8=CC(=O)OC8)CC[C@]7(O)C6CC[C@@H]5C4)O[C@@H]3C)O[C@@H]2C)C[C@H](O)[C@@H]1O (stereo not given in full),-100% (active)
10,COc1cc(C2CC(C3C(=O)N(C)C(=O)N(C)C3=O)=NN2C=O)cc(OC)c1OC (stereo not given),95.8%
11,Cc1ccc(S(=O)(=O)N2CCN(C(=O)CSc3nc4ccc(C)cc4[nH]3)CC2)cc1,91.3%
12,Cn1cnc([N+](=O)[O-])c1Sc1nc(N)nc2nc[nH]c12,74.1%
13,CC(=O)N1N=C(c2ccc(C(F)(F)F)cc2)CC1c1ccc2c(c1)OCO2 (stereo not given),96.5%
14,Cc1cc(Br)c(C)cc1Br,94.4%
15,O=C(CSc1ncc(-c2ccccc2)n1-c1ccccc1)Nc1ccc(-c2nc3ccccc3s2)cc1,103%
16,C[N+]1(C)C2CC[C@@H]1CC(OC(=O)C(O)c1ccccc1)C2 (stereo not given in full),84.7%
17,CC(=O)c1nn(-c2ccccc2)c(=Nc2ccccc2)cc1C,98.1%
18,O=C(O)C1C(c2ccccc2)c2ccccc2C(O)C1CO (stereo not given),105%
19,CN(C)CCC(=O)Nc1ccc(-n2cc(-c3cccc(NC(=S)Nc4cccc(-c5cn(-c6ccc(NC(=O)CCN(C)C)cc6)nn5)c4)c3)nn2)cc1,135%
20,O=C(COc1cccc(/C=C2\Oc3ccc4ccccc4c3C2=O)c1)c1ccc(Cl)cc1,91.9%
